Measured values from PubChem BioAssay (NCI).
This is part of a sample that, as a whole, favours compounds with a hit. Of some 83,000 tested, about 20% had one in any assay.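 Results are percent growth after 48 hours of single-concentration exposure. 100 means growth as in untreated cells, lower positive values show inhibition; negative values down to -100 show cell death.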 Unmarked numbers belong to inactive results. The source made the active and inactive calls. The calls were made as follows: active = growth percent below 10; inactive = the rest.

Assays:
Test in all cases: NCI-60 one-dose screen, 48 h (100 = growth as untreated, 0 = no growth, -100 = all killed)
EKVX NSCLC = conditions: 10 µM unless noted
SN12C renal = conditions: 10 µM unless noted
UO-31 renal = conditions: 10 µM unless noted
TK-10 renal = conditions: 10 µM unless noted
ACHN renal = conditions: 10 µM unless noted
CAKI-1 renal = conditions: 10 µM unless noted
A498 renal = conditions: 10 µM unless noted
CCRF-CEM leukemia = conditions: 10 µM unless noted
MOLT-4 leukemia = conditions: 10 µM unless noted
SR leukemia = conditions: 10 µM unless noted
RPMI-8226 leukemia = conditions: 10 µM
OVCAR-8 ovarian = conditions: 10 µM unless noted
OVCAR-5 ovarian = conditions: 10 µM unless noted
OVCAR-4 ovarian = conditions: 10 µM unless noted
SK-OV-3 ovarian = conditions: 10 µM
IGROV1 ovarian = conditions: 10 µM unless noted
OVCAR-3 ovarian = conditions: 10 µM unless noted
HS 578T breast = conditions: 10 µM unless noted
NCI/ADR-RES ovarian = conditions: 10 µM unless noted
SK-MEL-2 melanoma = conditions: 10 µM unless noted

SMILES | growth (EKVX NSCLC) | growth (SN12C renal) | growth (UO-31 renal) | growth (TK-10 renal) | growth (ACHN renal) | growth (CAKI-1 renal) | growth (A498 renal) | growth (CCRF-CEM leukemia) | growth (MOLT-4 leukemia) | growth (SR leukemia) | growth (RPMI-8226 leukemia) | growth (OVCAR-8 ovarian) | growth (OVCAR-5 ovarian) | growth (OVCAR-4 ovarian) | growth (SK-OV-3 ovarian) | growth (IGROV1 ovarian) | growth (OVCAR-3 ovarian) | growth (HS 578T breast) | growth (NCI/ADR-RES ovarian) | growth (SK-MEL-2 melanoma)
O=C1NC(=O)C2(CCCC2C(=O)O)N1 (configuration not stated) | 94.2% | 99.6% | 96.5% | 106% | 99.5% | 102% | 115% | 91.8% | 101% | 90.4% | 103% | 100% | 110% | 99.4% | 119% | 131% | 120% | 115% | 100% | –
CCN1CCN(C(=S)SCC(=O)Nc2nc3ccc(OC)cc3s2)CC1 | 101% | 97.6% | 79% | 111% | 110% | 81.8% | 105% | – | 97.2% | 88.3% | 98% | 103% | 98.8% | 93.3% | 112% | – | 101% | 106% | – | –
COC(=O)c1ccc(C(=O)Nc2ccccc2N)cc1 | – | 62.9% | 36.7% | – | 88.6% | – | 80.5% | 4.59% (active) | 30.4% | 67.1% | 12.6% | 56.9% | 53.4% | 96.2% | 92.6% | 74.7% | 87.5% | 75% | 53.1% | 63%
Cc1ccc(S(=O)(=O)N2CCc3ccc(O)c4c3C2Cc2ccc3c(c2-4)OCO3)cc1 (configuration not stated) | 49.3% | 39.5% | 30.4% | 32.6% | 44.9% | 32% | 35.6% | – | 10.9% | 14.8% | 27.4% | 31.1% | 45.8% | 45.6% | 7.28% (active) | 41.6% | -47.7% (active) | 47.5% | 9.54% (active) | –
OC[C@@H](O)[C@@H](O)CO | 107% | 99.6% | 80.5% | 111% | 103% | 93.9% | 101% | – | 94.8% | 81.7% | 118% | 105% | 102% | 101% | 116% | 109% | 106% | 104% | 99.6% | –
COC(=O)c1cc(-c2ccc(C)cc2)n(C(=O)CSc2nc3sc(C(N)=O)c(C)c3c(=O)n2Cc2ccccc2)n1 | – | – | 87.5% | 106% | 98.8% | 97.7% | -32.1% (active) | 93.2% | 95.1% | 86.9% | 94.4% | 104% | 110% | 100% | 96.8% | – | 106% | 107% | – | 110%
COc1ccc(NC(=O)COc2ccccc2)c(C(N)=O)c1 | – | 44.4% | 57% | – | 55.7% | 49% | 9.39% (active) | 6.03% (active) | 20.1% | 24.5% | 11.9% | 35.2% | 43.6% | 87.7% | 4.18% (active) | 46% | 0.699% (active) | 27.9% | 5.8% (active) | 35.9%
Fc1c[c-]c(-c2ccccn2)c(F)c1.Fc1c[c-]c(-c2ccccn2)c(F)c1.[Cl][Pt+].[Cl][Pt+].c1ccc([PH+](C[PH+](c2ccccc2)c2ccccc2)c2ccccc2)cc1 | – | 5.5% (active) | 75.9% | – | 89.3% | 41.4% | 21.6% | – | 23.4% | 19.7% | – | 15.1% | 49.2% | 6.98% (active) | – | 21.2% | 7.81% (active) | 26.1% | 97.9% | 8.6% (active)
